ST2 IL33 inh: inhibitors of human ST2 (IL1RL1) binding to IL-33, primary screen, biochemical, AlphaLISA. hit rate 2.3% among 78,000. Interleukin-1 receptor-like 1 (Homo sapiens), Q01638. AlphaLISA ST2-Fc/biotin-IL-33 interaction, 1 h. AID 1259354, 2018. inhibition, % for hits at 17 µM; in the data active means inhibition above about 30%
Target sequence (Q01638 whole entry, looked up): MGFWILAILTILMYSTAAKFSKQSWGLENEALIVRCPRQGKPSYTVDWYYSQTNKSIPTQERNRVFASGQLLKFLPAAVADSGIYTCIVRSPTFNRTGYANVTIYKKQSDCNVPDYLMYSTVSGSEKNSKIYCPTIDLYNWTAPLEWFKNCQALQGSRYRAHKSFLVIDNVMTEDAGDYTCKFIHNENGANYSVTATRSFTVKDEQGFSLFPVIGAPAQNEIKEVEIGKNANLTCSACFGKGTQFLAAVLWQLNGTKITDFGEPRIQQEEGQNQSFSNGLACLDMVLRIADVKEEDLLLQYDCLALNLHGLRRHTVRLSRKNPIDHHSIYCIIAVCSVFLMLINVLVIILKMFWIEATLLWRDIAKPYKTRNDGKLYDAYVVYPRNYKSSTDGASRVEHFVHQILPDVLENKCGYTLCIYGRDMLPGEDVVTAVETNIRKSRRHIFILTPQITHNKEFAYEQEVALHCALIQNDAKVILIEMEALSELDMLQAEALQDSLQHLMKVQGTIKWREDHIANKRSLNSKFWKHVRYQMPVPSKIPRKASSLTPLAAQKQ
* marks the source's active call; other numbers are inactive results; i = inactive; ! = not active in a repeat. Shown is part of a subset that was picked to be rich in hits.

SMILES | ST2 IL33 inh
COc1ccc(OCC(=O)O)cc1 | i
COc1ccc(CNc2oc(COc3ccc(Cl)cc3)nc2C#N)cc1 | i
Cc1ccc(N=Cc2nc(-c3ccccc3F)oc2O)c(C)c1 | 33.0%*
COc1ccc(C(=O)Nc2ccc(C(=O)NCc3ccccc3)cc2)cc1OC | i
NC(=O)[C@H](Cc1cccs1)NC(=O)C1=C[C@@H](NC(=O)c2ccc(F)c(Cl)c2)[C@@H](O)[C@H](O)C1 | i
Cc1ccc(-c2noc([C@@H]3C[C@@H](O)CN3CC3CCCCC3)n2)cc1F | i
CC(=O)c1cccc(N2C(=O)C3C4c5ccccc5C(c5ccccc54)C3C2=O)c1 (configuration not stated) | i
CCCCC1C=CCN1C(=O)c1cnc(C(C)C)[nH]c1=O (configuration not stated) | i
O=C(NCc1ccco1)c1cccn2c(=O)c3cc4ccccc4cc3nc12 | i
CN(C)CCNC(=O)c1cccn2c(=O)c3c4c(sc3nc12)CCCC4 | i
CC1(C)CC(N2C(=O)OC(C)([C@H]3CC4C=CC3C4)C2(C)O)CC(C)(C)N1 (some centres not stated) | 98.0%*
CC1(C)CC(=O)C=C(/C=C/c2ccc(N3N=N3)cc2)C1 | 40.0%*
O=C(N[C@H]1CO[C@H]2[C@@H]1OC[C@@H]2n1nnnc1-c1ccccc1)c1ccccc1 | i
CCOC(=O)Cn1c(=O)n(-c2ccc(C)c(C)c2)c2nc(-c3ccc(F)cc3F)nc(C(N)=O)c21 | i
CC(=O)N[C@H]1CCN(C(=O)C[C@@H]2[C@H](O)CCC3[C@]4(C)CO[C@@H](COc5ccccc5)O[C@@H]4CC[C@]32C)C1 (some centres not stated) | i
CSc1ccccc1NC(=O)CCC(=O)N1C[C@@H]2CC[C@H]1C2 | i
NCCCCCC(=O)O | i
COc1cc(/C=C2/C(=O)N(c3ccc(Cl)c(Cl)c3)N=C2C)cc(OC)c1O | 35.0%*
COc1ccc(CNc2ccc3c(c2)ncn3C2CCCCC2)cc1OC | 33.0%*
COc1nc(Oc2ccc(/C=N\O)cc2)nc(N(C)C)n1 | i
O=C1C2CCCN2C(c2ccc(F)c(F)c2)N1c1nccs1 (configuration not stated) | i
CCOc1ccc(CC2SC(N)=NC2=O)cc1 (configuration not stated) | i
COc1ccc(CNc2ccc3c(c2)ncn3C(C)(C)C)cc1OC | i
Nc1nonc1-c1noc(COc2ccc(Br)cc2)n1 | i
Cc1cc(C)n(C(=O)c2c(-c3ccccc3)noc2C)n1 | i
SMILES | ST2 IL33 inh
COc1ccc(/C=C2\N=C(c3cccc([N+](=O)[O-])c3)OC2=O)cc1 | i
Cc1ccccc1C(=O)Nc1ccc2nc(SCC(=O)N3CCOCC3)sc2c1 | i
O=C1C2CCCN2C(c2cccs2)N1c1ccc(Cl)c(Cl)c1 (configuration not stated) | i
CC1CCc2sc(NC(=O)c3sc4ccccc4c3Cl)c(C(N)=O)c2C1 (configuration not stated) | i
COc1ccc(N(C)C(=O)Cc2c(C(=O)O)[nH]c3ccc(Cl)cc23)cc1 | i
Nc1nc(Oc2ccc(F)cc2)c(I)c(=O)[nH]1 | i
Cc1sc2c(c1C)c(=O)n(-c1ccccc1)c1nnc(SCC(N)=O)n21 | i
NC(=O)c1cc(NC(=O)c2ccc([N+](=O)[O-])cc2)cc(C(N)=O)c1 | i
CCOc1ccc(C2Oc3c(cc(Br)cc3OC)C=C2[N+](=O)[O-])cc1OCC (configuration not stated) | 43.0%*
NC(=O)NC(=O)CC1Sc2ccc(C(F)(F)F)cc2NC1=O (configuration not stated) | i
CS(=O)(=O)N1CCC(N2CCCC(C(=O)NCCc3ccccc3)C2)CC1 (configuration not stated) | i
CN1CCN(c2nc(-c3ccc(C(N)=O)cc3)nc3c2CCNC3)CC1 | i
c1ccc(-c2nnc([C@H]3CCN(CC4CCCCC4)C3)o2)cc1 | i
CCOC(=O)c1sc(=Nc2ccc(C)cc2)n(CCN2CCOCC2)c1C | i
COc1ccc(-c2csc(/C(C#N)=C\Nc3cccc(C(F)(F)F)c3)n2)cc1OC | i
CCOc1c(Nc2cc(C)ccc2C)c(=O)c1=O | i
Cc1ccc(C(=O)Nc2ccccc2NC(=O)c2ccc(C)o2)o1 | i
C=CCOc1ccc(C=Nc2ccc(C)cc2C)c(O)c1 | 38.0%*
COc1ccc(-c2csc(/C(C#N)=C/c3ccccc3OC)n2)cc1 | 40.0%*
Cc1ccc(N2C(=O)CC(Sc3nc4ccccc4o3)C2=O)cc1 (configuration not stated) | i
COc1cc(NC(=O)c2ccc(-c3ccccc3)cc2)c(OC)cc1Cl | i
Cc1ccccc1N1CCN(C2CCCN(C(=O)c3scnc3C)C2)CC1 (configuration not stated) | i
CC(C)(C)C1CCc2c(sc(NC(=O)c3ccccc3F)c2C(=O)O)C1 (configuration not stated) | i
CC1=C[C@@H](CNC(=O)c2ccccn2)[C@H](C(C)C)C[C@H]1CC(=O)O | i
Cc1cccc(N2C(=O)c3ccc(-c4nnc(-c5ccccc5)o4)cc3C2=O)c1 | i
SMILES | ST2 IL33 inh
COC(=O)C1=C(NC(=O)c2cc(Cl)ccc2Cl)CCS1 | i
CC1CCC(C(=O)NC(C(=O)NCCCN2CCCCC2)C(C)C)CC1 (configuration not stated) | i
Cc1c(Cl)cccc1N=Cc1nc(-c2ccccc2)oc1O | i
O=C(O)c1cc(-c2ccc(Br)cc2)nc2ccc(Cl)cc12 | i
CN1CCC(CNC(=O)CCC(=O)Nc2ccc3c(c2)CCC3)C1 (configuration not stated) | i
Oc1ccc(-c2[nH]ncc2Oc2ccccc2)c(O)c1 | i
COc1cc(/C=C2/SC(=Nc3ccccc3)NC2=O)cc(Cl)c1O | 42.0%*
CC(C)CNC(=O)CN1C(=O)c2ccccc2S1(=O)=O | i
O=C(Nc1ccccc1C(=O)NCCN1CCOCC1)c1ccc(Cl)cc1Cl | i
COc1ccc(C2CC(C(F)(F)F)n3nc(C(=O)N4CCCCC4C)c(Cl)c3N2)cc1 (configuration not stated) | i
CCC(=O)N1CCc2cc(Br)cc(S(=O)(=O)Nc3ccc(OC)cc3OC)c21 | i
COc1ccc(CC2(C)OC(c3ccc([N+](=O)[O-])cc3)=NN2C(C)=O)cc1 (configuration not stated) | 49.0%*
Cn1c(=O)[nH]c(=O)c2c1nc(SCC(=O)O)n2Cc1ccccc1Cl | i
O=C(NC1CCCCCCC1)c1ccc2nc3cc(Cl)ccc3c(=O)n2c1 | i
C=CCN1C(=Nc2cccnc2)SCC1(O)c1ccc(C)cc1 (configuration not stated) | 59.0%*
Cc1ccc([C@@H]2Nc3c(F)cccc3[C@@H]3C=CC[C@@H]32)cc1 | i
COc1ccc2nc3sc(C(=O)NCc4ccccc4OC)cc3cc2c1 | i
CC(=O)c1ccc(NC(=O)N[C@H]2CO[C@H]3[C@@H]2OC[C@H]3OC(=O)Nc2cccc(C(C)=O)c2)cc1 | 85.0%*
COc1cc(/C=C2\C(=O)NC(=O)N(c3cccc(C)c3)C2=O)cc(Cl)c1O | i
O=C(Nc1ccccc1)c1cc2ccccc2oc1=Nc1cccc(F)c1 | i
COc1cc2c(cc1OC)C(c1ccc(Cl)cc1)OC1=C2C(=O)c2ccccc21 (configuration not stated) | 47.0%*
Oc1oc(-c2ccc(Cl)cc2)nc1C=Nc1ccccc1Cl | i
N#C/C(=C\c1ccc2c(c1)OCO2)c1nc2ccccc2[nH]1 | i

High-throughput results (PubChem BioAssay)
